# Measurements published in PubChem BioAssay AID2384 (Southern Research Specialized Biocontainment Screening …, 2010).
# Hit rate of the full screen: of about 2,300 compounds, about 1,100 (48%) were called active. The set was probably picked from earlier hits. The list shows a part of the results. Entries with a potency or affinity are not part of this list. Values without a mark were called inactive. How the calls were made is not given here.
# Test: inhibitors in S. typhi counter-screen strain, dose response, counter-screen for PhoP regulon inhibitor project, fluorescence, 4 h (AID 2384)
# Conditions: S. typhi GFP reporter counter-screen; series mostly up to 150 µM
row,Structure (SMILES),inhibition
1,O=C(Oc1ccc[nH]c1=O)c1cc([N+](=O)[O-])cc([N+](=O)[O-])c1,inactive
2,Cc1ccc(C)c2[nH]c(=O)c(CN(Cc3cccnc3)C(=S)NCc3ccco3)cc12,inactive
3,C#CCOCCOCCOCCNc1nc(N2CCN(C(=O)CCCCCCCCCCNC(=O)[C@H](CO)n3cc(CCCSC)nn3)CC2)nc(N2CCN(C(=O)CCCCCCCCCCNC(=O)[C@H](CCCN=C(N)N)n3cc(C[C@@H](C)CC)nn3)CC2)n1,inactive
4,C#CCOCCOCCOCCNc1nc(N2CCN(C(=O)CCCCCCCCCCNC(=O)[C@H](CCCCN)n3cc(C[C@@H](C)CC)nn3)CC2)nc(N2CCN(C(=O)CCCCCCCCCCNC(=O)[C@@H]([C@H](C)O)n3cc(C)nn3)CC2)n1,inactive
5,C#CCOCCOCCOCCNc1nc(N2CCN(C(=O)CCCCCCCCCCNC(=O)Cn3cc(C[C@@H](C)O)nn3)CC2)nc(N2CCN(C(=O)CCCCCCCCCCNC(=O)[C@H](CCCN=C(N)N)n3cc(C[C@@H](C)CC)nn3)CC2)n1,inactive
6,CCN(CC)CCCNC(=O)c1c(O)c2c([nH]c1=O)CCCC2,inactive
7,COc1cc(C(=O)Nc2ccc3c(c2)OCCO3)ccc1OC(C)C,inactive
8,Cc1ccc(S(=O)(=O)N2CCOCC2)cc1NC(=O)CSc1nc(N)cc(=O)[nH]1,inactive
9,C[C@@H](CO)NC(=O)c1ccc2c3n(nc2c1)-c1ccc(Cl)cc1CO3,inactive
10,Cc1nc2nc(COc3ccccc3)nn2c(C)c1Cl,inactive
11,CC(C)C(=O)Nc1ccccc1-c1nc2ccccc2[nH]c1=O,inactive
12,O=C(/C=C/c1ccccc1)NC(=S)N1CCSCC1,inactive
13,CCc1nnc(NS(=O)(=O)c2ccc(NC(=S)NC(=O)/C=C/c3ccc(C(C)C)cc3)cc2)s1,inactive
14,O=C(/C=C/c1ccccc1)OCc1cnc(Cl)s1,inactive
15,COc1ccccc1-n1c(SCC(=O)O)nnc1-c1ccc(S(=O)(=O)N2CCCCC2)cc1,inactive
16,O=C(CCSCc1ccccc1F)NCc1cccs1,inactive
17,Nc1cc(N2CCOCC2)c(Cl)cc1[N+](=O)[O-],inactive
18,O=C(NC1CC1)C1CCN(C2CCN(C(=O)Cc3ccc(F)cc3)CC2)CC1,inactive
19,COC(=O)c1ccc(NC(=S)NNC(=O)c2ccccc2)cc1,inactive
20,O=C(NNC(=O)c1cccs1)c1ccc2ccccc2c1,inactive
21,Cc1ccc(NC(=O)C(=O)NNC(=O)c2cccs2)cc1,26.1% [at 2.34 µM]
22,COc1cc(C(=O)NC(=S)Nc2cccc3nc(C)ccc23)cc(OC)c1OC,inactive
23,CCCC(=O)N1CCN(c2ccc(NC(=S)NC(=O)c3cccc(C)c3)cc2)CC1,inactive
24,COc1ccc(-c2noc(CCC(=O)Nc3cccc(C)c3)n2)cc1,inactive
25,CC1(C)CC(=O)C(C(=O)/C=C/NCCc2ccccc2)C(=O)C1,inactive
26,Cc1ccc(-c2cc(N)nc(-c3ccccc3)c2)cc1,inactive

row,Structure (SMILES),inhibition
1,O=C1C(SCCO)=C(SCCO)C(=O)c2ccccc21,inactive
2,O=C(O)c1ccc(NC2=C(Cl)C(=O)c3ccccc3C2=O)cc1,inactive
3,CC(C)C(NS(=O)(=O)c1cccc2nsnc12)C(=O)N1CCn2c1nc1ccccc12 (centres undefined),inactive
4,COc1cccc(N2CCN(C(=S)NCc3ccco3)CC2)c1,inactive
5,COc1ccc(Nc2nc(-c3ccccc3)nc3ccccc23)cc1S(=O)(=O)N1CCOCC1,inactive
6,C=CCn1c(O)c(N=NC(=O)c2cccnc2)c2cc(Br)ccc21,inactive
7,COc1cccc(C(=O)CC(=O)C(=O)Nc2cc(OC)c(OC)c(OC)c2)c1,inactive
8,Cc1cc(C)cc(N(C(=O)CNC(=O)c2cccs2)C(C(=O)NC2CCCC2)c2cccnc2)c1 (centres undefined),inactive
9,CCc1c(C)nc2cc(-c3cc(OC)cc(OC)c3)nn2c1N1CCCC1,inactive
10,CCN1CCc2c(C#N)c(NCc3ccccc3)nc(NCCO)c2C1,inactive
11,Cc1[nH]nc2c1C(C1CC=CCC1)C(C#N)=C(N)O2 (centres undefined),inactive
12,C#CC(=O)N(c1cccc(OC)c1)C(C(=O)NC1CCCC1)c1cccs1 (centres undefined),inactive
13,COc1ccc(-c2nc3ccc(C(=O)NCC(OC)OC)cc3nc2-c2ccc(OC)cc2)cc1,inactive
14,COCCCNC(=O)c1cc(OC)c(OC)c(OC)c1,inactive
15,O=C(CCCc1ccccc1)Nc1cccnc1,inactive
16,COc1ccc(CCC(=O)NCc2cn3ccccc3n2)cc1,inactive
17,S=C(Nc1ccccc1Cl)N(Cc1ccccc1)Cc1ccccn1,inactive
18,CCOCCCNC(=O)C(c1ccc(OC)cc1)N(Cc1cccs1)C(=O)c1ccccn1 (centres undefined),inactive
19,O=c1c2ccccc2ncn1Cc1ccc(Cl)cc1,inactive
20,CCOC(=O)CSc1nnc2c(n1)C1(C)CCC2C1(C)C (centres undefined),inactive
21,O=C(O)/C=C/c1cn(-c2ccccc2)nc1-c1cc2ccccc2oc1=O,inactive
22,Cc1cccc(OCC(=O)NNc2c3ccccc3nc3ccccc23)c1,inactive
23,Cc1ccc(OCC(=O)N2CCN(S(C)(=O)=O)CC2)cc1,inactive
24,CCC(C)(C)NC(=O)COc1ccc(C(=O)c2ccccc2)cc1,inactive
25,CCOc1ccc(NC(=O)CN(C)S(=O)(=O)c2cccs2)cc1,inactive
26,COc1ccc(Cl)cc1S(=O)(=O)N1CCN(C(=O)c2ccco2)CC1,inactive

row,Structure (SMILES),inhibition
1,CCOC(=O)N1CCN(C(=S)NC(=O)c2ccc(Br)cc2)CC1,inactive
2,CCOC(=O)c1ccc(S(=O)(=O)N2CCN(CCC#N)CC2)cc1,inactive
3,CCOC(=O)N1CCN(CC(=O)Nc2ccc(F)cc2F)CC1,inactive
4,COc1ccc(N(CCCN2C(=O)c3cccc4cccc(c34)C2=O)C(=O)c2cccnc2)cc1,inactive
5,C/C(=N\NC(=O)COc1ccccc1[N+](=O)[O-])c1cccs1,inactive
6,CC1CCCN(C(=O)Cn2c(=O)oc3cc(S(=O)(=O)N4CCCCC4)ccc32)C1 (centres undefined),inactive
7,O=C(Cn1c(=O)oc2cc(S(=O)(=O)N3CCCC3)ccc21)N1CCN(c2ccccc2F)CC1,inactive
8,CCn1cc(C(=O)O)c(=O)c2cc(F)c(N3CCN(C(=S)NC(=O)c4ccccc4F)CC3)cc21,inactive
9,CCN(CC)c1cc(C)c2cc(NC(=O)c3ccccc3F)ccc2n1,inactive
10,N=C1c2ccccc2CN1c1ncccn1,inactive
11,COCCCNc1c2c(nc3nnnn13)CCCC2,inactive
12,CCN(CC)S(=O)(=O)c1ccc(N2CCOCC2)c(C(=O)O)c1,inactive
13,CCN(CC)CCOC(=O)c1cc(Cl)c(N)cc1OC,inactive
14,COc1ccc(C(CC(=O)O)NC(=O)C2CCCCC2)cc1 (centres undefined),inactive
15,COc1ccc(CCNC(=O)Cn2c(=O)n(CC3CCCO3)c(=O)c3ccccc32)cc1OC (centres undefined),inactive
16,COc1ccc(OC)c(-c2cc(C(=O)Nc3ccc(F)cc3F)no2)c1,inactive
17,Cc1nc(N2CCOCC2)c2c(C)c(C(=O)Nc3ccccc3C(F)(F)F)sc2n1,inactive
18,O=C(Cn1nc(Cl)nc1Cl)c1ccc([N+](=O)[O-])cc1,inactive
19,CC1CC(C)CN(S(=O)(=O)c2ccc3c(c2)oc(=O)n3CC(=O)N(C)Cc2ccccc2)C1 (centres undefined),inactive
20,Cc1cc(=O)n2nc(N3CCCC(C(=O)NC4CCCCC4C)C3)sc2n1 (centres undefined),inactive
21,Cc1nnc(SCC(=O)Nc2cc(S(=O)(=O)N3CCCC3)ccc2Cl)s1,inactive
22,CCOc1ccc(S(=O)(=O)N2CCC(C(=O)NCCN3CCOCC3)CC2)cc1C,inactive
23,CCCCCCCCn1ccc(=N)cc1,inactive
24,CCN(CC)CCn1nc(C)nc1-c1ccccc1O,inactive
25,CCN1c2ccccc2NC2N=C(OC)C(c3ccccc3)C21 (centres undefined),inactive
26,O=C(Nc1ccc(F)cc1)c1ccc2snnc2c1,inactive

row,Structure (SMILES),inhibition
1,Clc1ccc(CN2CCN(/N=C/c3ccco3)CC2)cc1,inactive
2,C=CCn1c(C)cc(C(=O)CSc2n[nH]c(N)n2)c1C,inactive
3,COc1ccc(NC(=O)N2CCc3ccccc32)cc1,inactive
4,O=C(CCl)NC1CCCc2ccccc21 (centres undefined),inactive
5,Cc1c(-n2cc(C(=O)c3ccccc3O)cc(C#N)c2=O)c(=O)n(-c2ccccc2)n1C,inactive
6,Cc1c(NC(=O)OCc2ccccc2)c(=O)n(-c2ccccc2)n1C,inactive
7,Cc1csc2ncc(C(=O)Nc3ccon3)c(=O)n12,inactive
8,O=C(CCn1cccc1)Nc1ccc(OC(F)(F)F)cc1,inactive
9,O=C(O)C1CCCCC1C(=O)NCCc1ccncc1 (centres undefined),inactive
10,N/C(=N\OC(=O)C(c1ccccc1)c1ccccc1)c1ccncc1,inactive
11,COc1ccc(N(C(=O)c2cccnc2)S(=O)(=O)c2ccc(F)cc2)cc1,inactive
12,O=C(Nc1ccc(S(=O)(=O)N2CCCC2)cc1)c1cccnc1,inactive
13,CCOC(=O)C(O)(NC(=O)c1cccnc1)C(F)(F)F (centres undefined),inactive
14,N/C(=N\OC(=O)COc1ccc2ccccc2c1)c1ccccn1,inactive
15,O=C(O)c1[nH]c2ccc(Br)cc2c1CCN1C(=O)c2cccc([N+](=O)[O-])c2C1=O,inactive
16,CCOC(=O)C(NC(C)=O)(OCc1ccc(F)cc1)C(F)(F)F (centres undefined),inactive
17,COc1cccc(/C=N/NC(=O)CNC(=O)CCc2ccccc2)c1O,inactive
18,COc1ccc(C2CC(=O)N3CN(Cc4ccco4)CSC3=C2C#N)cc1 (centres undefined),inactive
19,C=CCNC(=O)NC(=O)COC(=O)/C(C#N)=C/c1ccc(OC)cc1,inactive
20,N/C(=N\OC(=O)N1CCOCC1)c1ccccc1,inactive
21,O=C(Nc1cccc(OCC(=O)N2CCOCC2)c1)c1cccc([N+](=O)[O-])c1,inactive
22,CCC(C)(c1ccc(C(=O)OC)s1)c1ccc(C(=O)OC)s1,inactive
23,CC(C)(C)c1ccc(NC(=O)COc2ccc(-n3ccnc3)cc2)cc1,inactive
24,CCOC(=O)C1CCN(Cc2nc(-c3ccc(OC)c(OC)c3)no2)CC1,inactive
25,CC1=C([N+](=O)[O-])C(c2ccccc2)C2=C(N1)c1ccccc1C2=O (centres undefined),inactive
26,CCSC1=NCN(CCCC(=O)O)CN1,inactive
